Assays:
Assay in all cases: DAPPL (digital affinity profiling via proximity ligation, sequencing); 10 mM Tris-HCl pH 7.5, 50 mM NaCl, 1 mM DTT, 4% glycerol, room temperature, 30 min; GST-TFs on glutathione beads, 16-mer random dsDNA library, 0.1% formaldehyde crosslink after washing; high values mean tight binding
FLI1 = molecular target: T1, FLI1 (Homo sapiens, UniProt Q01543 1-452); settings: protein: recombinant; tags: N-terminal GST; dsDNA, one strand shown
T1 sequence: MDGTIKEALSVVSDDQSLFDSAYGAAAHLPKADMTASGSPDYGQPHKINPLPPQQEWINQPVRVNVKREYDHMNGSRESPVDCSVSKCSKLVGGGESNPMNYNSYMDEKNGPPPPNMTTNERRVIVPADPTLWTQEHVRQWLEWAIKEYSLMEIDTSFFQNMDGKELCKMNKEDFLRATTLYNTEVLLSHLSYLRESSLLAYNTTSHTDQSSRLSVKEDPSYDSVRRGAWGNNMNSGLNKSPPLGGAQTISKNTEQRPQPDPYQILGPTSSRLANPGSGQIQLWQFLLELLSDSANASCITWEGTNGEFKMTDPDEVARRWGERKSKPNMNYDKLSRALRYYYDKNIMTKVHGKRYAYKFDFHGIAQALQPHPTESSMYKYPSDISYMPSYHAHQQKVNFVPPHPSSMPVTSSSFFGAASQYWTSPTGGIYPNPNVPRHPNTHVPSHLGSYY
Procedure, shortened: (§1)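 A tag-only sample was pooled with DNA-barcoded human transcription factors that had been expressed in yeast as GST fusions and captured on glutathione beads. The pools were incubated for 30 min at room temperature with 200 nmole of a random double-stranded 16-mer DNA library in Tris/NaCl/DTT/glycerol buffer, then washed, crosslinked with 0.1% formaldehyde, proximity-ligated (BsaI/T4 ligase, 1 h, 37 °C), PCR-amplified and sequenced on an Illumina NextSeq500. Binding signal is each hexamer's read frequency for a factor divided by its frequency for the tag-only sample.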

ELK1 = molecular target: T2, ELK1 (Homo sapiens, UniProt P19419 1-428); settings: protein: recombinant; tags: N-terminal GST; dsDNA, one strand shown
T2 sequence: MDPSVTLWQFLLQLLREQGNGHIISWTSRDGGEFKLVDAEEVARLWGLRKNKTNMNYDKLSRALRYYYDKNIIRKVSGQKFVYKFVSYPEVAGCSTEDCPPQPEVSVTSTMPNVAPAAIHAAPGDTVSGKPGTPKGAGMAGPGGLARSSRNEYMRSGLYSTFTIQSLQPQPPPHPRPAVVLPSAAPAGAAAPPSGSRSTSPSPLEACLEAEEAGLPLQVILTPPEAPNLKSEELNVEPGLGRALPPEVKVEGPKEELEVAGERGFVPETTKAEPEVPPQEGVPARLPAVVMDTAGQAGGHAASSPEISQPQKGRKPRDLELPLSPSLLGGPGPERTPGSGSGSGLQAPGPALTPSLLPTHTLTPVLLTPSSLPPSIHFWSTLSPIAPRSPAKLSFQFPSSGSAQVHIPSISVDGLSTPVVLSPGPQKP
Procedure, shortened: as §1

GABPA = molecular target: T3, GABPA (Homo sapiens, UniProt Q06546 1-454); settings: protein: recombinant; tags: N-terminal GST; dsDNA, one strand shown
T3 sequence: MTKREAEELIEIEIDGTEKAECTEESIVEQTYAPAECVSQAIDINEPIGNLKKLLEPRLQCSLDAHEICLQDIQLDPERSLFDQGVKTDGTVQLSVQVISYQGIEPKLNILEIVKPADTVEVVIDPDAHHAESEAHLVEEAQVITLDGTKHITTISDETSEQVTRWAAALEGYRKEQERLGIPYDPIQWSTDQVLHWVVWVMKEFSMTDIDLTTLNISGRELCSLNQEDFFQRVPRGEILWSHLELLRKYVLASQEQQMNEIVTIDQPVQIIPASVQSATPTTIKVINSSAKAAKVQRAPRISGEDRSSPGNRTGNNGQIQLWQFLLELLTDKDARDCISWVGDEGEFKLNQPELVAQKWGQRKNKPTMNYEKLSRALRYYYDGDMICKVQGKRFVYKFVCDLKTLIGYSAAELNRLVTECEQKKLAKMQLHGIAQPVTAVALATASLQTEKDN
Procedure, shortened: as §1

ERG = molecular target: T4, ERG (Homo sapiens, UniProt P11308 1-479); settings: protein: recombinant; tags: N-terminal GST; dsDNA, one strand shown
T4 sequence: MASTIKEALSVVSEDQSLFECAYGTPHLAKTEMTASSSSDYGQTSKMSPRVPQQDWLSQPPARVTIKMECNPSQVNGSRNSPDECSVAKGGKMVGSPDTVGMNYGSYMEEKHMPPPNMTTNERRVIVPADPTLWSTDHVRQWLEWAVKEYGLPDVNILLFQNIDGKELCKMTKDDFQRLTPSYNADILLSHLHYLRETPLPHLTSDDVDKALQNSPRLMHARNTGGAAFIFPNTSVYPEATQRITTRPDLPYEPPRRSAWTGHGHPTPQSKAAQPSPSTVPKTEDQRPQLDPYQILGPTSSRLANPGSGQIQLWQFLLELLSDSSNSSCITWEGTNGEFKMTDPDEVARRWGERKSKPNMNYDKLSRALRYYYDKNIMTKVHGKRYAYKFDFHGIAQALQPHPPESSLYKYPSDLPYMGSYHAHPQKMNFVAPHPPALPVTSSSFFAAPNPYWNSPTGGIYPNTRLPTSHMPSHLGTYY
Procedure, shortened: as §1

ELF1 = ELF1 (Homo sapiens, UniProt P32519 1-619); settings: protein: recombinant; tags: N-terminal GST; dsDNA, one strand shown
Chain of ELF1 (P32519 whole entry): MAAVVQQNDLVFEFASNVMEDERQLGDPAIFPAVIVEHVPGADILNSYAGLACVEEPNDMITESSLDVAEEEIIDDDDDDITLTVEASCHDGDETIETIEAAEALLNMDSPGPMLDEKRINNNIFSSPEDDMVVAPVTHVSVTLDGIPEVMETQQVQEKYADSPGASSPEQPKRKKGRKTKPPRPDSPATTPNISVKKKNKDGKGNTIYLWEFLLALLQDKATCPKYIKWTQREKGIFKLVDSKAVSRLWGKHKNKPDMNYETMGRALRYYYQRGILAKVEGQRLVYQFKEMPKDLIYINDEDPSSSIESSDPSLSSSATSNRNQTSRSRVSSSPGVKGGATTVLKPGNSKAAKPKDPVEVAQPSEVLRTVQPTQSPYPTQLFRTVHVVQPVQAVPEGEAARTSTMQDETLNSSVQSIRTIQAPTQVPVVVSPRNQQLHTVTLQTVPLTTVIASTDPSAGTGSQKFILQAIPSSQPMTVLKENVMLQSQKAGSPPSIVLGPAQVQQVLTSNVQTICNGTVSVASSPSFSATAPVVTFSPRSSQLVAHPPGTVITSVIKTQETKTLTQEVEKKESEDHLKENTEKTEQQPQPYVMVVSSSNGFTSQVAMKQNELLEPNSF
Procedure, shortened: as §1

EHF = molecular target: T5, EHF (Homo sapiens, UniProt Q9NZC4 1-300); settings: protein: recombinant; tags: N-terminal GST; dsDNA, one strand shown
T5 sequence: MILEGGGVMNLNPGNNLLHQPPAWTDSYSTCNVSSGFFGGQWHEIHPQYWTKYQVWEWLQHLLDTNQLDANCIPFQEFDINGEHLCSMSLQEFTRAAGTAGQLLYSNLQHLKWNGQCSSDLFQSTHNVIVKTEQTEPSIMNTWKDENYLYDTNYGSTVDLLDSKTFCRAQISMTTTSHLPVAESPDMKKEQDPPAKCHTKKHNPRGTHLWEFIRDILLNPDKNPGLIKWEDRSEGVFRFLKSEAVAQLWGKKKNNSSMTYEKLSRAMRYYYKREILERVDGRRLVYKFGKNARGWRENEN
Procedure, shortened: as §1

SPI1 = SPI1 (Homo sapiens, UniProt P17947 1-270); settings: protein: recombinant; tags: N-terminal GST; dsDNA, one strand shown
Procedure, shortened: as §1

SPIB = SPIB (Homo sapiens, UniProt Q01892 1-262); settings: protein: recombinant; tags: N-terminal GST; dsDNA, one strand shown
Chain of SPIB (Q01892 whole entry): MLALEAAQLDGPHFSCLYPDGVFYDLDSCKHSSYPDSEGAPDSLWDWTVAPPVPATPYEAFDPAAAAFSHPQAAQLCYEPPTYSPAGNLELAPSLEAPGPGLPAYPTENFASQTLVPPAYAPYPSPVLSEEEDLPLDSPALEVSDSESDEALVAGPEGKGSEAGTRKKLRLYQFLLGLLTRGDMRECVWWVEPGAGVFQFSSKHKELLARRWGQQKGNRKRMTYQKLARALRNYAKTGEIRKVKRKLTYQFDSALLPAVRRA
Procedure, shortened: as §1

ELK3 = molecular target: T6, ELK3 (Homo sapiens, UniProt P41970 1-407); settings: protein: recombinant; tags: N-terminal GST; dsDNA, one strand shown
T6 sequence: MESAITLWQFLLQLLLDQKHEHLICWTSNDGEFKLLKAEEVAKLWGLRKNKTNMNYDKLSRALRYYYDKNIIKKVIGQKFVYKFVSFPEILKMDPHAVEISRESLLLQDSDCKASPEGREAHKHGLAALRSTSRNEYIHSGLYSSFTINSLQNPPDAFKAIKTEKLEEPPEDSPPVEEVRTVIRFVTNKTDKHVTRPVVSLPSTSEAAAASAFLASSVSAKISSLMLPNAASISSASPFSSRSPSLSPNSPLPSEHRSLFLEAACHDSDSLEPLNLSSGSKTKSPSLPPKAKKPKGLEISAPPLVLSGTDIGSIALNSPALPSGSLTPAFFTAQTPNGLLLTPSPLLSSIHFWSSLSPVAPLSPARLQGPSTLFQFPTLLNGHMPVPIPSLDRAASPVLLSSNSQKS
Procedure, shortened: as §1

FEV = molecular target: T7, FEV (Homo sapiens, UniProt Q99581 1-238); settings: protein: recombinant; tags: N-terminal GST; dsDNA, one strand shown
T7 sequence: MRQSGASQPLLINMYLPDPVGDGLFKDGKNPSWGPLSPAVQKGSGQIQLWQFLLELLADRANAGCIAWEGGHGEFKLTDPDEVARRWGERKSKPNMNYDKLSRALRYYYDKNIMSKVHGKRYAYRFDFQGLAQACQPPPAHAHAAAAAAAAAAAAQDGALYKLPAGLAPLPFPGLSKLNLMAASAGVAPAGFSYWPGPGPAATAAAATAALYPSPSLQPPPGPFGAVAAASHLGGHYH
Procedure, shortened: as §1

ETV5 = ETV5 (Homo sapiens, UniProt P41161 1-510); settings: protein: recombinant; tags: N-terminal GST; dsDNA, one strand shown
Chain of ETV5 (P41161 whole entry): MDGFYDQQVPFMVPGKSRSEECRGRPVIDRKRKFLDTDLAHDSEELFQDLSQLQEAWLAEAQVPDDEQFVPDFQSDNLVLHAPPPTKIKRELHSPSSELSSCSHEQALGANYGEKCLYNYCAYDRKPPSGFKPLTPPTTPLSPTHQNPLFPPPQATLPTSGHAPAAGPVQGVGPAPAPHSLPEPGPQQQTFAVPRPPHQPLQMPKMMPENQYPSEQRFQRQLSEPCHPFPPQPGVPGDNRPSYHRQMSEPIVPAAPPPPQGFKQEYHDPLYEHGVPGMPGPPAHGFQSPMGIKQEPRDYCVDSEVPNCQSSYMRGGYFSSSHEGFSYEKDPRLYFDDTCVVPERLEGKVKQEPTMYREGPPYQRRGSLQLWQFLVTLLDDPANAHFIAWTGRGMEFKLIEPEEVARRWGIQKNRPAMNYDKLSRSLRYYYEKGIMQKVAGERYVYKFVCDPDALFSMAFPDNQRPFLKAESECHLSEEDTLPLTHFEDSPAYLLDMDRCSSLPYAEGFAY
Procedure, shortened: as §1

HSF1 = HSF1 (Homo sapiens, UniProt Q00613 1-529); settings: protein: recombinant; tags: N-terminal GST; chain copies: 3; dsDNA, one strand shown
Chain of HSF1 (Q00613 whole entry): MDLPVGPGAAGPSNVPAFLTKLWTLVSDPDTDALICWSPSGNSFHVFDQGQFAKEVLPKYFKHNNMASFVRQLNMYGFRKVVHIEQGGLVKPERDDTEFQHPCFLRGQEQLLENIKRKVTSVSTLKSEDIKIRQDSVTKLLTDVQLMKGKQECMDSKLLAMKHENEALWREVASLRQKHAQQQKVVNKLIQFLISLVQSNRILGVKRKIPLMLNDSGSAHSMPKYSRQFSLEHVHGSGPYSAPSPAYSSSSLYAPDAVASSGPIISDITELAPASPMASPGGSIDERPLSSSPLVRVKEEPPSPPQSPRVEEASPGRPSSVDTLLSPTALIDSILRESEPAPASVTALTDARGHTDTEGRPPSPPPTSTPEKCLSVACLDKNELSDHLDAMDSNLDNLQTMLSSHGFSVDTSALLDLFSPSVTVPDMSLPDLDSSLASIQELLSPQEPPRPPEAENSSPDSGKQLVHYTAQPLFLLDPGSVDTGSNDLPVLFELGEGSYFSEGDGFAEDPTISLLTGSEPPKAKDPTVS
Procedure, shortened: as §1

SPIC = molecular target: T8, SPIC (Homo sapiens, UniProt Q8N5J4 1-248); settings: protein: recombinant; tags: N-terminal GST; dsDNA, one strand shown
T8 sequence: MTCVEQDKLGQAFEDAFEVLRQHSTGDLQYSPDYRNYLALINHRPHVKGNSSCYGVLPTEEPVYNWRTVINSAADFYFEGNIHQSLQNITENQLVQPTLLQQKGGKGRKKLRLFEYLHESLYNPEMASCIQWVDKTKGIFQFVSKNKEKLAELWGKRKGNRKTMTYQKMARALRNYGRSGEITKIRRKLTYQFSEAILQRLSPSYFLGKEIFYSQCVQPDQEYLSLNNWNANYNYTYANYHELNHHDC
Procedure, shortened: as §1

ELF4 = ELF4 (Homo sapiens, UniProt Q99607 1-663); settings: protein: recombinant; tags: N-terminal GST; dsDNA, one strand shown
Chain of ELF4 (Q99607 whole entry): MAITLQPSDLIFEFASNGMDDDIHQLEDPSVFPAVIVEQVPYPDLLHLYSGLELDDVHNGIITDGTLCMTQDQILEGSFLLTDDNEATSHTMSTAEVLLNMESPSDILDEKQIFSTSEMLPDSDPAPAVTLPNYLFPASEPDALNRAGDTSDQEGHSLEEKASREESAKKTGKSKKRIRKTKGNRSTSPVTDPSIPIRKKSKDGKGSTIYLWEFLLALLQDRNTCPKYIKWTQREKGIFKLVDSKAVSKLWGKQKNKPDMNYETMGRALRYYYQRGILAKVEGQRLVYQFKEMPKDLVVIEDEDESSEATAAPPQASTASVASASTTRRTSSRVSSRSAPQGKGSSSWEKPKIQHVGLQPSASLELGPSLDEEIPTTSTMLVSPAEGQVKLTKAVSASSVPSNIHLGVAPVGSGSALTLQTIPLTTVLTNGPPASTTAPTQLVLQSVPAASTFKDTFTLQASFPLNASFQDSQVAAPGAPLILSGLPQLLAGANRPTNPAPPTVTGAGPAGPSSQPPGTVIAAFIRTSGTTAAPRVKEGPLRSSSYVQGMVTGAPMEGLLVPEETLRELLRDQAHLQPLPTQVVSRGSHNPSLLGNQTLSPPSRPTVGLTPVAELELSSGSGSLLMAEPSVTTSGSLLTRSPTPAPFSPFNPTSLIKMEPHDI
Procedure, shortened: as §1

ELK4 = molecular target: T9, ELK4 (Homo sapiens, UniProt P28324-2 1-405); settings: protein: recombinant; tags: N-terminal GST; dsDNA, one strand shown
T9 sequence: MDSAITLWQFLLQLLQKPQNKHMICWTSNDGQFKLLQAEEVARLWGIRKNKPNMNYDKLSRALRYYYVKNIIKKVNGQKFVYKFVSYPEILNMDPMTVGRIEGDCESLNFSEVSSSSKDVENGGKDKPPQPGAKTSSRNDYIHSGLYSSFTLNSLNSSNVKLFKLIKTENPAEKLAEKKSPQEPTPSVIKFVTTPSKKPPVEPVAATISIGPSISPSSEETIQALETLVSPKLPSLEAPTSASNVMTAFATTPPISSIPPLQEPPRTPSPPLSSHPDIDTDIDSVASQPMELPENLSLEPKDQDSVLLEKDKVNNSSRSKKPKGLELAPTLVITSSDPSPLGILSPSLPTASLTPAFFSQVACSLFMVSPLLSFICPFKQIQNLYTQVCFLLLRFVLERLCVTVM
Procedure, shortened: as §1

ETV2 = molecular target: T10, ETV2 (Homo sapiens, UniProt O00321 1-342); settings: protein: recombinant; tags: N-terminal GST; dsDNA, one strand shown
T10 sequence: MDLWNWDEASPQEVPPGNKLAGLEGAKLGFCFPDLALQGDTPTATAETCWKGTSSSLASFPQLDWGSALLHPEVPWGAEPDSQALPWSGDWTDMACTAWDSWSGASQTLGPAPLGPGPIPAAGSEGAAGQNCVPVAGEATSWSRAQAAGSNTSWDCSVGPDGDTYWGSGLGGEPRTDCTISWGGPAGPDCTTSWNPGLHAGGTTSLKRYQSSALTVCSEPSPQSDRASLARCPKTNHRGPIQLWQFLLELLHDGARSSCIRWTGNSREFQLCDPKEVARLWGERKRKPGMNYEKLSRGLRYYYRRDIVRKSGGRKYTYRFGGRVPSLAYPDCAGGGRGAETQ
Procedure, shortened: as §1

ELF3 = molecular target: T11, ELF3 (Homo sapiens, UniProt P78545 1-371); settings: protein: recombinant; tags: N-terminal GST; dsDNA, one strand shown
T11 sequence: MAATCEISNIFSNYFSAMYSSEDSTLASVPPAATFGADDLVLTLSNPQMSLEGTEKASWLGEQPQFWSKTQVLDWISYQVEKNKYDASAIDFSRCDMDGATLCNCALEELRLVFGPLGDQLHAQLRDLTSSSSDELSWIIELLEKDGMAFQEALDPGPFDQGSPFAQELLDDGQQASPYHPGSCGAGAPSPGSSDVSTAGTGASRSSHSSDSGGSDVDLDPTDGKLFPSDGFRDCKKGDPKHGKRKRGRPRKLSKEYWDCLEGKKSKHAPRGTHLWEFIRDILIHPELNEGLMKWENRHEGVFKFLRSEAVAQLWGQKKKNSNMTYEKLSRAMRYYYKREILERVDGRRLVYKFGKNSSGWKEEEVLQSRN
Procedure, shortened: as §1

CRX = CRX (Homo sapiens, UniProt O43186 1-299); settings: protein: recombinant; tags: N-terminal GST; dsDNA, one strand shown
Chain of CRX (O43186 whole entry): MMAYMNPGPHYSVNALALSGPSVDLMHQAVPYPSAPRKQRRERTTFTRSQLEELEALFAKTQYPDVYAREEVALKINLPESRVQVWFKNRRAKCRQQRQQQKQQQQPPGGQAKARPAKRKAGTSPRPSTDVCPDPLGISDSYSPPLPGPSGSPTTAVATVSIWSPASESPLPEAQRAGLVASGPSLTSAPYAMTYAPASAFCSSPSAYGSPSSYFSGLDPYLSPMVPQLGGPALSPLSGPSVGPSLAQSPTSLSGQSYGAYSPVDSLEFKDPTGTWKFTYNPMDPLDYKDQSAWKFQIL
Procedure, shortened: as §1

ETV1 = ETV1 (Homo sapiens, UniProt P50549 1-477); settings: protein: recombinant; tags: N-terminal GST; dsDNA, one strand shown
Chain of ETV1 (P50549 whole entry): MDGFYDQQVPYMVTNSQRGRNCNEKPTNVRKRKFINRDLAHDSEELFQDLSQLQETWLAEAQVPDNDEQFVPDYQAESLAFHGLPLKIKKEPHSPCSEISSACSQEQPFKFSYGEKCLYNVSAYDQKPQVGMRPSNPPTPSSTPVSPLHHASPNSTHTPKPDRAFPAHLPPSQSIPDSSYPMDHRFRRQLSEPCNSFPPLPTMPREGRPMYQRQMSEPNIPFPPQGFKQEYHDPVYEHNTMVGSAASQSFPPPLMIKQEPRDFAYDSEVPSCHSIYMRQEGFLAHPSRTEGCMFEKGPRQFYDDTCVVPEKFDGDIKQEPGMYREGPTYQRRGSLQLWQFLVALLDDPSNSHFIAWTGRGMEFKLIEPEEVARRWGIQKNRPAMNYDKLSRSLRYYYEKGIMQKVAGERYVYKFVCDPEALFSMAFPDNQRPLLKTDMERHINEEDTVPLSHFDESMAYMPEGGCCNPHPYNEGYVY
Procedure, shortened: as §1

TCATCT
binding signal (FLI1): 1.23 fold enrichment (6-mer frequency, TF over GST control) | binding signal (ELK1): 1.28 fold enrichment (6-mer frequency, TF over GST control) | binding signal (GABPA): 1.27 fold enrichment (6-mer frequency, TF over GST control) | binding signal (ERG): 1.15 fold enrichment (6-mer frequency, TF over GST control) | binding signal (ELF1): 1.3 fold enrichment (6-mer frequency, TF over GST control) | binding signal (EHF): 1.13 fold enrichment (6-mer frequency, TF over GST control) | binding signal (SPI1): 1.18 fold enrichment (6-mer frequency, TF over GST control) | binding signal (SPIB): 1.28 fold enrichment (6-mer frequency, TF over GST control) | binding signal (ELK3): 1.16 fold enrichment (6-mer frequency, TF over GST control) | binding signal (FEV): 1.08 fold enrichment (6-mer frequency, TF over GST control) | binding signal (ETV5): 1.19 fold enrichment (6-mer frequency, TF over GST control) | binding signal (HSF1): 1.44 fold enrichment (6-mer frequency, TF over GST control) | binding signal (SPIC): 1.32 fold enrichment (6-mer frequency, TF over GST control) | binding signal (ELF4): 1.18 fold enrichment (6-mer frequency, TF over GST control) | binding signal (ELK4): 1.59 fold enrichment (6-mer frequency, TF over GST control) | binding signal (ETV2): 1.38 fold enrichment (6-mer frequency, TF over GST control) | binding signal (ELF3): 1.37 fold enrichment (6-mer frequency, TF over GST control) | binding signal (CRX): 1.5 fold enrichment (6-mer frequency, TF over GST control) | binding signal (ETV1): 1.15 fold enrichment (6-mer frequency, TF over GST control)

Source: publication PMC7862700, “An all-to-all approach to the identification of sequence-specific readers for epigenetic DNA modifications on cytosine”
